Bioassay records (PubChem)
proKLK7 act: activates the human kallikrein-7 zymogen; purified proKLK7, EDANS-DABCYL substrate fluorescence; 100% is mature enzyme control, 0% vehicle; 370,000 tested, 0.9% active; activation, % at 7 µM;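 active = activation above the mean of all tested compounds plus 3 SD, computed per campaign excluding outliers beyond control limits, cut at about 13% in these data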
Neddylation inh: cullin neddylation inhibition | 360,000 tested, 0.58% active | calls only at 25 µM | TR-FRET cullin neddylation, biochemical | AID 651699; in the data active = inhibition above about 36%
LEDGF integ inh: blocks HIV-1 LEDGF/p75-dependent DNA integration; TR-FRET IN-LEDGF/p75 DNA integration, Eu/Cy5; inhibition, % at 3.7 µM; 370,000 tested, 0.64% active;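 active = inhibition above the screen-wide mean plus 3 SD, cut at about 13% in these data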;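 note: signal is the Cy5 over europium emission ratio at 671 and 618 nm; 0% = plate median of compound wells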
Rin1 Abl inh: inhibitors of human Rin1-Abl protein interaction | P00519+Q13671 | TR-FRET Rin1/Abl binding, biochemical | inhibition, % at 7.35 µM | 360,000 tested, 0.4% active | AID 588664; in the data active = inhibition above about 5%, passing the limit was not always enough
MBD2 DNA inh: blocks human MBD2 binding to methylated DNA. inhibition, % at 4.4 µM. TR-FRET, MBD2 binding to methylated oligonucleotide. Q9UBB5. 370,000 tested, 0.31% active; in the data active = inhibition above about 13%
UHRF1 MBD2 ctr: UHRF1 methyl-DNA binding inhibition | inhibition, % at 4.4 µM | 370,000 tested, 0.75% active | UHRF1 binding to methylated oligo, TR-FRET; in the data active = inhibition above about 21%;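 note: UHRF1 SRA domain binding a hemimethylated CpG hairpin DNA probe; 0% = median of test compound wells and 100% = reference inhibitor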
Target sequence (Q96T88 whole entry, looked up, the tested form may be a part): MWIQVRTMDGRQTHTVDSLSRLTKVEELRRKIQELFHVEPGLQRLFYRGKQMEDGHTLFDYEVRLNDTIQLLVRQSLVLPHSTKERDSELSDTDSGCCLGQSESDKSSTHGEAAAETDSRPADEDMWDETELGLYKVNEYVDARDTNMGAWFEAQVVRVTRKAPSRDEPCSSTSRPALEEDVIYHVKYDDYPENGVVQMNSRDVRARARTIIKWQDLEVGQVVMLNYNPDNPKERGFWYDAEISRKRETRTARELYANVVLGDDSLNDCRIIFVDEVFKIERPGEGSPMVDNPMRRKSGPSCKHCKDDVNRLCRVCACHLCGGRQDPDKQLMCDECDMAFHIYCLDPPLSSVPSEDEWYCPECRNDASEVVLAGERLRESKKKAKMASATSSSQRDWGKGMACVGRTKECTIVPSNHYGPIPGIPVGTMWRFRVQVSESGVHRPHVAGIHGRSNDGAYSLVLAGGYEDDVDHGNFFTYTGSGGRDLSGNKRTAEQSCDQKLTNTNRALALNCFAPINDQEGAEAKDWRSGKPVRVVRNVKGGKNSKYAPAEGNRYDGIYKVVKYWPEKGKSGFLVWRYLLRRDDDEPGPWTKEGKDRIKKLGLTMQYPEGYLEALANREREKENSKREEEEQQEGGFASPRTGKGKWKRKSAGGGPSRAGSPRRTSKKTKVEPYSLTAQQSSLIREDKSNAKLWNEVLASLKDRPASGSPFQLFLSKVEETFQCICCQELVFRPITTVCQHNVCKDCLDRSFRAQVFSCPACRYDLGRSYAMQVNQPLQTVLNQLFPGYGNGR
Active calls of the source: *; i = inactive; / = no result shown; + = active, no number. The list is not random: actives were taken first. Their share in the collection is about 3.1%.

SMILES	proKLK7 act	Neddylation inh	LEDGF integ inh	Rin1 Abl inh	MBD2 DNA inh	UHRF1 MBD2 ctr
COc1cccc(C(=O)N2CCCC(Nc3ccc(C)c(C)c3)C2)c1 (stereo not drawn)	0	i	-1	2	0	1
CN(C)CCNC(=O)c1cccc2nc3c(ccc4ccccc43)nc12	-3	i	-1	-15	31*	-33
Oc1ccc(Br)cc1-c1nc2cnccn2c1NC1CCCC1	49*	/	-5	-4	-1	-3
COc1ccc(S(=O)(=O)N=Nc2c(O)[nH]c3ccccc23)cc1	0	i	10	-4	13*	46*
Cc1cccc2c3c([nH]c12)C(=O)CC(C)(C)S3	-21	i	-1	0	-2	-1
CC(=O)NC1C(=O)N(CCN2CCOCC2)c2ccc(C)cc21 (stereo not drawn)	/	i	/	5	/	/
CCc1ccc2nc(Nc3ccc(OC)cc3OC)c(C#N)cc2c1	0	i	11	-1	3	22*
COc1ccc(NC(=O)Cn2c(=O)cnc3ccccc32)cc1S(=O)(=O)N1CCCCC1	0	i	4	0	-1	-1
Cc1ccc(-c2nnc(N(C)C(=O)c3cccnc3)s2)cn1	3	i	-2	5	1	1
O=C(NCc1nnc(SCC(=O)N2CCOCC2)o1)c1ccccc1	0	i	2	4	3	0
CCOC(=O)c1cc(OC)c2cccc(CN3CCC(C)(C(=O)NCCOC)C3)c2c1 (stereo not drawn)	/	+	/	-3	/	/
CCCN(CCC)CCCNC(=O)c1cc2c(=O)n(C)c3ccccc3c2n1C	0	i	0	-2	4	2
COc1ccc(NC(=O)CN2C(=O)NC(C)(C3CC3)C2=O)cc1S(=O)(=O)N1CCOCC1 (stereo not drawn)	-1	i	-3	1	-1	-2
CC1CCN(S(=O)(=O)c2ccc3c(c2)N(CC(=O)NCc2cccnc2)C(=O)CS3)CC1	-1	i	1	2	8	22*
CCCCC(=O)/C=C/n1c(=S)oc2ccccc21	1	i	-2	-3	8	23*
CN1c2ccsc2/C(=N/Nc2ccccc2)CS1(=O)=O	0	i	-1	-2	7	24*
O=C(CSc1nnc(-c2ccccc2)n1Cc1ccco1)Nc1ccc(OCc2ccccc2)cc1	1	/	4	/	-5	0
COc1ccc(NC(=S)N2CCC(C(=O)c3ccc(C)cc3)CC2)c(OC)c1	0	i	-8	1	2	26*
O=S(=O)(NCC(c1cccnc1)N1CCOCC1)c1ccc(Cl)cc1 (stereo not drawn)	0	i	1	0	-6	25*
COc1ccc(/C=N/OCC(=O)N=Nc2c(O)[nH]c3ccc(Br)cc23)cc1	0	i	0	3	6	21*
O=C(c1ccccc1)n1ccc2ccc(-c3ccc4ccn(C(=O)c5ccccc5)c4c3)cc21	-7	/	5	/	-1	-1
Nc1nnc(CC(=O)N/N=C/c2ccc(-c3ccccc3)o2)s1	0	i	3	-7	-7	-6
Cc1ccccc1-c1nnc2c3ccccc3c(C)nn12	0	i	3	0	4	5
CC(C)C(NC(=O)C1CCCCC1)C(=O)NCCc1ccccc1 (stereo not drawn)	0	i	-1	0	6	21*
O=C(NN1C(=O)CSC1=S)C(=O)NN1C(=O)CSC1=S	1	i	29*	5	4	19
SMILES	proKLK7 act	Neddylation inh	LEDGF integ inh	Rin1 Abl inh	MBD2 DNA inh	UHRF1 MBD2 ctr
CC(C)CNC(=S)N1CCC(NC(=O)c2ccco2)CC1	0	i	-4	-1	2	23*
COc1cccc(CN2CCC(C(=O)Nc3ccc(-c4cccc(C)c4)cc3)CC2)c1O	1	i	3	-4	9	71*
Cc1noc(C)c1NC(=O)Nc1ccc2c(c1)C(=O)N(C)[C@H]1CC[C@H](CC(=O)NCc3ccc(Cl)cc3)O[C@@H]1CO2	0	/	4	/	2	2
CC(=O)c1cccc(NC(=O)c2c(-c3c(F)cccc3Cl)noc2C)c1	0	i	9	1	0	7
COc1cccc(C(CNc2ccc(S(=O)(=O)N3CCN(C)CC3)cc2[N+](=O)[O-])N(C)C)c1 (stereo not drawn)	0	i	2	-2	-1	-3
COc1ccc2nc(CC(C)(C)CC(=O)O)c[n+]([O-])c2c1	5	+	1	-1	1	-1
COc1ccc(-c2oc3c(c2C(=O)OCCO)C(OCCCO)CCC3)cc1 (stereo not drawn)	1	/	2	/	3	-2
O=c1[nH]c2ccccc2cc1CN(Cc1ccco1)S(=O)(=O)c1ccc(F)cc1	1	i	-6	-6	10	23*
O=C(NCCc1ccccc1)OCc1cn(Cc2ccc(F)c(F)c2)nn1	0	/	1	/	1	2
CCOC(=O)C1=C(COC(=O)CCNS(=O)(=O)c2ccc(NC(C)=O)cc2)NC(=O)NC1C (stereo not drawn)	0	i	-1	1	2	3
COc1ccc(C(CNC(=O)C2CC(=O)N(Cc3ccccc3)C2)N2CCOCC2)cc1 (stereo not drawn)	0	i	0	0	-4	2
Cc1cccn2c(=O)c3cc(C(=O)NC4CCCC4)n(C)c3nc12	0	/	2	0	-2	-2
Cc1cnc(NC(=O)c2ccc(-c3ccc([N+](=O)[O-])cc3)o2)s1	1	i	-1	-1	5	-2
Cc1ccc(CNCc2cccnc2)s1	0	i	-2	1	-1	26*
COC(=O)C1CCN(C2CC(=O)N(c3cc(C)cc(C)c3)C2=O)CC1 (stereo not drawn)	1	i	0	0	2	5
O=C(NCc1ccccc1)c1cccc(OCC(=O)N2CCN(C(=O)c3ccco3)CC2)c1	-1	i	3	-4	8	21*
CCCCCNC(=O)C(c1cccc2ccccc12)n1c(=O)c(-c2ccccc2)nc2ccccc21 (stereo not drawn)	0	i	1	/	-1	74*
COc1ccc(C2CC(c3ccccc3)=NN2c2ccc(S(N)(=O)=O)cc2)cc1OC (stereo not drawn)	-391	i	-4	1	0	0
C=CCOC(=O)N[C@H](c1cccc(OC)c1)[C@H](C)/C=C/CC(=O)OC	0	/	6	/	7	1
CCCN(CCC)CCNC(=O)c1cc2c(-c3ccc(Cl)cc3)nn(C)c2s1	4	/	-2	0	12	-7
Cc1ccc(C)c(C(C)NC(=O)c2ccccc2Br)c1 (stereo not drawn)	0	i	-3	2	0	22*
COc1ccc(/C=C/c2cc(-c3ccc(C)cc3)o[n+]2C)cc1	32*	i	-3	-6	-2	-1
